CYP2C9 activ – CYP2C9 (human) activation | recombinant CYP2C9, luciferin-H conversion, luminescence; active compounds read high; factor 1 = untreated enzyme, 0 = blocked | P11712 | 96,000 compounds, 1.4% hits | activation factor at 5 µM;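 active = activation factor of 2 or more for CYP2C9 at a 5 µM dose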;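 note: 0 = sulfaphenazole-blocked wells and 1 = vehicle-only wells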
Target sequence (P11712 whole entry, looked up): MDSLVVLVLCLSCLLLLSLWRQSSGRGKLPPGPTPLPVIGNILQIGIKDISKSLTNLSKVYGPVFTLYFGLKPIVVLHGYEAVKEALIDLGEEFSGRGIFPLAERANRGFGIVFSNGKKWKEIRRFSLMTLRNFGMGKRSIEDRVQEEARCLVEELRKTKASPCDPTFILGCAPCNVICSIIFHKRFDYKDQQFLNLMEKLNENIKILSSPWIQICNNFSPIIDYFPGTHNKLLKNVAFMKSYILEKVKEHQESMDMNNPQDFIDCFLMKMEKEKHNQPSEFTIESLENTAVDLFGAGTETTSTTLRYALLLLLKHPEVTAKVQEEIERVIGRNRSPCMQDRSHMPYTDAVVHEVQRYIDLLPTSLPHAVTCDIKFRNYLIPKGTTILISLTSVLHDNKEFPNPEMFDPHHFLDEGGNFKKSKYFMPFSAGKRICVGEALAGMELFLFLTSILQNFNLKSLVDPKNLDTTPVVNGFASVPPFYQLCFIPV
CYP2C9 inhib – blocks human cytochrome P450 2C9 | P11712 | CYP2C9 Supersomes, luciferin-H conversion, luminescence | inhibition, % at 5 µM | 96,000 compounds, 20% hits | AID 777;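 active = blocking of liver enzyme CYP2C9 beyond about 50% at 5 µM, limit read from the data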
CYP2C19 activ – cytochrome P450 2C19 (human) activation; P33261; recombinant CYP2C19, luciferin-H EGE luminescence; active compounds read high; 0 = fully inhibited enzyme, 1 = untreated enzyme; activation factor at 5 µM; 96,000 tested, under 10 active;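 active = activation factor of at least 2 at 5 µM in the primary screen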;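 note: 0 = wells with 2.5 mM tranylcypromine and 1 = vehicle-only wells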
CYP2C19 inhib – blocks human cytochrome P450 2C19 | inhibition, % at 5 µM | P33261 | CYP2C19 Supersomes, luciferin-H EGE luminescence, 30 min | 96,000 compounds, 21% hits | AID 778;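 active = CYP2C19 inhibition above a set limit at 5 µM in the primary screen, cut at about 50% in these data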;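 note: plate controls were negative control wells for no effect and 2.5 mM tranylcypromine positive control for full effect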
EphB4 antag – blocks human EphB4 binding to ephrin-B2; EphB4 LBD / TNYL-RAW-Alexa532 peptide, fluorescence polarization; inhibition, % at 7 µM; AID 720; 97,000 compounds, 0.15% hits; P54760;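 active = inhibition above the screen-wide mean inhibition plus 3 SD, cut at about 15% in these data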;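 note: 0% = DMSO wells and 100% = excess unlabeled TNYL-RAW peptide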
* hit, by the source's call. Compounds with a hit are over-represented: about 27% of the library has one in this group of screens.

Results for CCC(c1nc2ccccc2c(=O)n1CCN1CCOCC1)N1C(=O)c2ccccc2C1=O (stereo not given) ?
CYP2C9 activ: 0.7; CYP2C9 inhib: 29; CYP2C19 activ: 1; CYP2C19 inhib: 3; EphB4 antag: -9

What do the screens show for `Cc1ccc2nc(NC(=O)CSc3nc4c(c(=O)n3C)SC(C)C4)sc2c1` (stereo not given)?
CYP2C9 activ: 0.3; CYP2C9 inhib: 68*; CYP2C19 activ: 0.5; CYP2C19 inhib: 48; EphB4 antag: -2

Results for OCCSc1nc(-c2cccnc2)nc2ccccc12 ?
CYP2C9 activ: 0.1; CYP2C9 inhib: 90*; CYP2C19 activ: 0.4; CYP2C19 inhib: 63*; EphB4 antag: -6

Results for O=C(O)c1cc2cccc(S(=O)(=O)N3CCOCC3)c2cc1O ?
CYP2C9 activ: 1; CYP2C9 inhib: 2; CYP2C19 activ: 1; CYP2C19 inhib: 0; EphB4 antag: 4

How did O=C(CN1CCOc2ccccc21)NCc1cccs1 do in these assays?
CYP2C9 activ: 0.9; CYP2C9 inhib: 7; CYP2C19 activ: 0.4; CYP2C19 inhib: 60*; EphB4 antag: 1

What do the screens show for `OC1(c2ccc(OC(F)F)cc2)CSC(=Nc2cccnc2)N1C1CC1` (stereo not given)?
CYP2C9 activ: 0.6; CYP2C9 inhib: 42; CYP2C19 activ: 0; CYP2C19 inhib: 100*; EphB4 antag: 6

What do the screens show for `CCc1ccc(NC(=O)CSc2nnc(CNC(=O)c3c(F)cccc3Cl)o2)cc1`?
CYP2C9 activ: 0.5; CYP2C9 inhib: 52*; CYP2C19 activ: 0.8; CYP2C19 inhib: 21; EphB4 antag: 1

How did c1ccc(-n2ncc3c(NCCN4CCCCC4)ncnc32)cc1 do in these assays?
CYP2C9 activ: 0.9; CYP2C9 inhib: 14; CYP2C19 activ: 0.8; CYP2C19 inhib: 18; EphB4 antag: -3

What do the screens show for `Cc1c(-c2ccccc2)nc(N)c(C#N)c1-c1ccco1`?
CYP2C9 activ: 0.5; CYP2C9 inhib: 45; CYP2C19 activ: 0.3; CYP2C19 inhib: 69*; EphB4 antag: 4

How did Cc1noc(NS(=O)(=O)c2ccc(NC(=O)COc3ccc(Cl)cc3Cl)cc2)c1C do in these assays?
CYP2C9 activ: 0.3; CYP2C9 inhib: 71*; CYP2C19 activ: 1.1; CYP2C19 inhib: -10; EphB4 antag: 1

Results for O=C(Nc1ccc(Cl)cc1)Nc1ccc2c(c1)N1CCN=C1S2 ?
CYP2C9 activ: 0.3; CYP2C9 inhib: 67*; CYP2C19 activ: 0.6; CYP2C19 inhib: 42; EphB4 antag: -1

How did COc1cccc(C2=NO[C@@H]3C(=O)N(c4ccc5c(c4)OCCO5)C(=O)[C@H]23)c1OC do in these assays?
CYP2C9 activ: 0.9; CYP2C9 inhib: 13; CYP2C19 activ: 1; CYP2C19 inhib: 2; EphB4 antag: -1

Results for O=c1ccc2ccc(OCc3nnc(-c4ccccc4Br)o3)cc2o1 ?
CYP2C9 activ: 1.1; CYP2C9 inhib: -9; CYP2C19 activ: 1; CYP2C19 inhib: -2; EphB4 antag: 1

How did Cc1cc(N/C=C2\CCCCC2=O)no1 do in these assays?
CYP2C9 activ: 1.2; CYP2C9 inhib: -24; CYP2C19 activ: 0.9; CYP2C19 inhib: 7; EphB4 antag: -1

What do the screens show for `COc1ccc(NS(=O)(=O)c2cc(-c3nnnn3C)ccc2OC)cc1`?
CYP2C9 activ: 0.8; CYP2C9 inhib: 20; CYP2C19 activ: 0.7; CYP2C19 inhib: 33; EphB4 antag: -2

Results for O=C(NCc1ccccc1)N1CCn2c(nc3ccccc32)C1 ?
EphB4 antag: -1

Results for COc1cc(C)c(Cl)cc1S(=O)(=O)NCc1ccco1 ?
CYP2C9 activ: 2*; CYP2C9 inhib: -100; CYP2C19 activ: 0; CYP2C19 inhib: 98*; EphB4 antag: -5

How did COc1ccc(Cn2nnnc2C(c2ccccc2Cl)N2CCN(C)CC2)cc1 (stereo not given) do in these assays?
CYP2C9 activ: 0.8; CYP2C9 inhib: 16; CYP2C19 activ: 0.7; CYP2C19 inhib: 35

What do the screens show for `O=C(Cc1ccc(F)cc1)OCC(=O)c1cc2ccccc2o1`?
CYP2C9 activ: 1; CYP2C9 inhib: 4; CYP2C19 activ: 0.9; CYP2C19 inhib: 12; EphB4 antag: -3

Results for Nc1cc(=O)[nH]c(=S)n1-c1cccc(C(F)(F)F)c1 ?
CYP2C9 activ: 1; CYP2C9 inhib: 3; CYP2C19 activ: 1; CYP2C19 inhib: 3; EphB4 antag: -4

What do the screens show for `O=C(COc1ccccc1)Nc1cccc2c1CCCC2`?
CYP2C9 activ: 2.1*; CYP2C9 inhib: -106; CYP2C19 activ: 0.9; CYP2C19 inhib: 11; EphB4 antag: 4

What do the screens show for `CCn1cc(C(=O)NCc2cccnc2)c(=O)c2cc(F)c(N3CCN(C(=O)c4ccco4)CC3)cc21`?
CYP2C9 activ: 0.3; CYP2C9 inhib: 68*; CYP2C19 activ: 0.8; CYP2C19 inhib: 16; EphB4 antag: -4

How did CC1CC(C)CN(S(=O)(=O)c2ccc(C(=O)N3CCN(c4ccccc4)CC3)cc2)C1 (stereo not given) do in these assays?
CYP2C9 activ: 0.2; CYP2C9 inhib: 82*; CYP2C19 activ: 0.3; CYP2C19 inhib: 68*; EphB4 antag: -5

Results for Cc1c(NC(=S)/C=C2\N(C)c3ccccc3C2(C)C)c(=O)n(-c2ccccc2)n1C ?
CYP2C9 activ: 1.9; CYP2C9 inhib: -93; CYP2C19 activ: 0.4; CYP2C19 inhib: 65*; EphB4 antag: 9

Results for COc1ccccc1CNC(=O)C1CCN(C(=O)N(C)C)CC1 ?
CYP2C9 activ: 1.4; CYP2C9 inhib: -40; CYP2C19 activ: 1.1; CYP2C19 inhib: -10; EphB4 antag: -3

How did CCOC(=O)c1cc2c(C)n(-c3ccc(C)cc3)c(C)c2ccc1=O do in these assays?
CYP2C9 activ: 0.4; CYP2C9 inhib: 59*; CYP2C19 activ: 0.6; CYP2C19 inhib: 39; EphB4 antag: -4

How did Cn1c(NC(=O)C2c3ccccc3Oc3ccccc32)cc(=O)n(C)c1=O do in these assays?
CYP2C9 activ: 0.9; CYP2C9 inhib: 15; CYP2C19 activ: 0.8; CYP2C19 inhib: 23; EphB4 antag: -1

How did O=C(CSc1ncn[nH]1)Nc1ccc(Cl)c(Cl)c1 do in these assays?
CYP2C9 activ: 0.7; CYP2C9 inhib: 27; CYP2C19 activ: 0.4; CYP2C19 inhib: 63*; EphB4 antag: 7

How did N#Cc1c2c(c(=S)n(-c3ccccc3)c1N)CCCC2 do in these assays?
CYP2C9 activ: 0.4; CYP2C9 inhib: 57*; CYP2C19 activ: 0.8; CYP2C19 inhib: 22; EphB4 antag: 4

How did C=C(C)COc1ccc(-c2ncncc2Oc2ccc(OC)cc2)c(O)c1 do in these assays?
CYP2C9 activ: 0; CYP2C9 inhib: 98*; CYP2C19 activ: 0.1; CYP2C19 inhib: 92*; EphB4 antag: 0

Results for Oc1ccc(/C=N/Nc2nccnc2Cl)c(O)c1 ?
CYP2C9 activ: 0.5; CYP2C9 inhib: 52*; CYP2C19 activ: 0.6; CYP2C19 inhib: 43; EphB4 antag: 7
